# Compound activity: PubChem BioAssay, Broad Institute
# A selection follows.
# aSyn 5UTR act = Activators via SNCA 5'UTR binding, MLPCN | activity score, % (tested at 7.5 µM), hits read low | alpha-synuclein 5'UTR reporter, activators screen | hit rate 7.1% among 300,000; in the data active means activity score below about -60%
# An asterisk follows results filed as active.
SMILES,aSyn 5UTR act
CCc1ccc(C(=O)NC2CCCCC2)s1,-82*
CCOc1cccc(C(=O)Nc2cccc(-c3nnc(-c4ccccc4)o3)c2)c1,-77*
O=C(Nc1ccccc1)c1ccc(-c2ccccc2Cl)o1,-178*
COc1cccc2cc(C(=O)NCc3ccccn3)c(=O)oc12,-164*
Cc1ccc(/C=C2\SC(=S)N(CCCC(=O)Nc3ccc(O)cc3)C2=O)cc1,104
C/C(N)=C(/C#N)C(=O)CSc1nc2ccccc2[nH]1,-115*
Cc1ccc(OCC(=O)Nc2cccc(O)c2)cc1C,-172*
Cc1ccc(/C=N/NC(=S)N2CCOCC2)cc1,-85*
NNc1nc2c(F)cccc2s1,-281*
CS/C(N)=N/N=C/c1c(O)ccc2ccccc12,-175*
O=C(CN1C(=O)c2ccccc2S1(=O)=O)c1ccc(F)cc1,92
O=C(Nc1ccc2c(c1)OCO2)OCc1ccccc1,-123*
Cc1ccc(C(=O)N2CCN(c3ccc(NC(=S)NC(=O)c4cccs4)cc3)CC2)cc1,52
Cc1ccc2nc(-c3ccc(NC(=O)CN(c4ccccc4C)S(C)(=O)=O)cc3)sc2c1,-164*
Cc1ccc(-n2nc(C)c(NC(=O)CCl)c2C)cc1,-146*
CCc1nc(NC(C)(C)C)c2cnn(-c3ccccc3)c2n1,-129*
Cc1[nH]nc2nc(SCC(=O)NCCC3=CCCCC3)n(-c3ccc(Br)cc3)c(=N)c12,75
COC(=O)C(C)N1C(=O)S/C(=C\c2ccc(-c3ccc(C(=O)O)cc3C)o2)C1=O (stereo not drawn),-137*
COc1cc(C(=O)Nc2ccc(C)cc2)c2ccccc2n1,82
Cc1nnc(NC(=O)c2ccc3ccccc3c2)s1,-145*
COc1cc(-c2noc(C)c2C#Cc2ccc(N)cc2)cc(OC)c1OC,88
Clc1ccc(-c2cn3nc4c(nc3n2)CCCC4)cc1,88
Cc1ccc(OCCOc2ccc(Cl)cc2Cl)c([N+](=O)[O-])n1,-88*
O=C(NNC(=S)Nc1ccc(F)cc1F)c1ccco1,-109*
CC(C)(C)c1cc(NC(=O)Nc2ccccc2)no1,-197*
SMILES,aSyn 5UTR act
O=C(Nc1ccc(O)cc1)c1c(O)c2c([nH]c1=O)CCCC2,-131*
Clc1ccc(-c2n[nH]c3c2CCCC3)cc1,-70*
c1ccc2oc(-c3ccn[nH]3)cc2c1,-120*
Cc1ccc2sc(N(CCCN(C)C)C(=O)c3ccc(S(=O)(=O)N(C)Cc4ccccc4)cc3)nc2c1C,-73*
CC(=O)c1cccc(NC(=O)c2cc(-c3ccc(C)cc3)on2)c1,-137*
CC(=O)c1cccc(NC(=O)c2cnn(-c3ccccc3)c2C)c1,-181*
N#Cc1ccsc1NC(=O)COC(=O)c1cc2ccccc2cc1O,-178*
Cc1cc(-c2nc(-c3ccncc3)no2)ccc1[N+](=O)[O-],-166*
CSc1ccc(C2c3[nH]c4ccccc4c3CCN2C(=O)c2cc(C)n(C)n2)cc1 (stereo not drawn),-287*
O=[N+]([O-])c1ccc2nc(-c3ccc(Cl)cc3)[nH]c2c1,-221*
CC(=O)[C@]1(O)Cc2c(O)c3c(c(O)c2[C@@H](O[C@H]2C[C@H](N)[C@H](O)[C@H](C)O2)C1)C(=O)c1ccccc1C3=O,110
COc1ccc(-c2cn(-c3ccccc3)c(=S)[nH]2)cc1OC,-100*
CCn1ncc(Br)c1C(=O)Nc1ccc(C(C)C)cc1,-79*
CC1CCN(c2c(NCc3ccc(C(=O)N4CCc5ccccc54)cc3)c(=O)c2=O)CC1,88
Cc1ccc(C(C)C)c(OCc2nc(-c3nonc3N)no2)c1,-92*
O=C(CSc1ccc(Cl)cc1)N1CCOCC1,-69*
C(#CC1CCCC1)c1ccc2c(c1)COc1c3ccccc3nn1-2,-146*
N#C/C(=C\c1ccc(N2CCOCC2)o1)c1ccccc1,-223*
Cn1c(=O)c2c(nc(NCc3ccco3)n2C/C=C/c2ccccc2)n(C)c1=O,90
N/C(=N\c1nc2ccccc2o1)NC(=O)c1ccccc1Br,-184*
O=C(c1ccccc1)c1nn(-c2ccc(Cl)cc2)c(=O)cc1C(F)(F)F,-219*
O=[N+]([O-])c1ccc(-c2nnc(S)n2-c2ccccc2)cc1,-95*
O=c1[nH]c(COc2ccc(Cl)cc2Br)nc2ccccc12,-123*
Cc1ccc2c(c1)COc1c3ccc(C(=O)NC(C)C)cc3nn1-2,-204*
COC(=O)c1c(NC(=O)CCl)sc(C(=O)N2CCOCC2)c1C,-83*
SMILES,aSyn 5UTR act
COc1ccc(NC(=O)/C=C/c2cccc(Br)c2)cn1,-190*
COc1ccc(Nc2ncccc2C(=O)O)cc1,-77*
CCOc1cccc(C(=O)Nc2ccc(N3CCCC3)cc2)c1,-66*
O=C(COc1ccccc1)N1CCc2ccccc21,-167*
COC(=O)c1ccc2c(=O)[nH]c(CSc3nc(C)cs3)nc2c1,-94*
O=[N+]([O-])c1cccc(-c2nc(-c3ccccc3)no2)c1,-134*
Cc1ccc(NC(=O)C(=O)NCC2CCCO2)cc1 (stereo not drawn),-85*
O=C(NCc1cccs1)Nc1ccc2c(c1)OCO2,-145*
COc1ccc2nc(NC(=O)CSC3=NCCS3)sc2c1,-88*
O=C(Nc1nnc(-c2ccccc2Cl)o1)c1cccnc1,-94*
CCCCC(=O)NC(c1ccc(N(CC)CC)cc1)c1ccc2cccnc2c1O (stereo not drawn),68
Nc1ccccc1C#Cc1ccc([N+](=O)[O-])cc1,-262*
CSc1ccccc1OCc1cc(C(=O)N(C)Cc2nonc2C)no1,-119*
CC(=O)c1cccc(NC(=O)COC(=O)c2ccccc2C)c1,-101*
CCc1ccccc1NC(=O)c1ccc(-c2csc(C)n2)cc1,-143*
O=[N+]([O-])c1cc(CN2CCN(c3cccc(C(F)(F)F)c3)CC2)c2cccnc2c1O,71
CCc1cccc2c1NC(=O)C21N2CCCC2C(C(=O)c2ccc3ccccc3c2)C12C(=O)Nc1ccccc12 (stereo not drawn),-97*
N#Cc1c(/N=C/c2cccs2)sc2c1CCCCC2,-186*
COc1cc(/C=N/O)ccc1OCc1ccc(Cl)cc1,-97*
O=C(Nc1cccc(C(F)(F)F)c1)Oc1ccc(Cl)c2cccnc12,75
Cc1ccsc1CN(C)C(=O)C1CCC(=O)N(CCc2cccc(F)c2)C1 (stereo not drawn),-91*
COc1ccc(/C=C2\SC(=O)N(CCNC(=O)C3CCN(S(=O)(=O)c4cccs4)CC3)C2=O)cc1,-113*
Cc1ccc(N/C(N)=N/c2nc(CSc3nnc(C)s3)cc(=O)[nH]2)c(C)c1,83
O=C(NCC1CCCO1)c1cc2ccccc2cc1O (stereo not drawn),-125*
COC(=O)c1c(NC(=O)/C=C/C(=O)O)sc(C)c1-c1ccc(C(C)C)cc1,-68*
